Laboratory results from the supplement of paper PMC11732987, “Enantioselective OTUD7B fragment discovery through chemoproteomics screening and high-throughput optimisation” (Communications Chemistry, 2025).

What was measured:
Assay in all cases: log2 ratio of Biotin-Ahx-Ub-VS probe labelling (fragment/DMSO); higher = less target engagement (more negative = stronger competition), active = hit call of the paper (q ≤ 0.05, log2 ratio ≤ -1)
Settings in all cases: compound concentration: 200 uM; treatment time: 3 h
USP19 = target: T1, USP19 (UniProt O94966)
T1 sequence (whole entry): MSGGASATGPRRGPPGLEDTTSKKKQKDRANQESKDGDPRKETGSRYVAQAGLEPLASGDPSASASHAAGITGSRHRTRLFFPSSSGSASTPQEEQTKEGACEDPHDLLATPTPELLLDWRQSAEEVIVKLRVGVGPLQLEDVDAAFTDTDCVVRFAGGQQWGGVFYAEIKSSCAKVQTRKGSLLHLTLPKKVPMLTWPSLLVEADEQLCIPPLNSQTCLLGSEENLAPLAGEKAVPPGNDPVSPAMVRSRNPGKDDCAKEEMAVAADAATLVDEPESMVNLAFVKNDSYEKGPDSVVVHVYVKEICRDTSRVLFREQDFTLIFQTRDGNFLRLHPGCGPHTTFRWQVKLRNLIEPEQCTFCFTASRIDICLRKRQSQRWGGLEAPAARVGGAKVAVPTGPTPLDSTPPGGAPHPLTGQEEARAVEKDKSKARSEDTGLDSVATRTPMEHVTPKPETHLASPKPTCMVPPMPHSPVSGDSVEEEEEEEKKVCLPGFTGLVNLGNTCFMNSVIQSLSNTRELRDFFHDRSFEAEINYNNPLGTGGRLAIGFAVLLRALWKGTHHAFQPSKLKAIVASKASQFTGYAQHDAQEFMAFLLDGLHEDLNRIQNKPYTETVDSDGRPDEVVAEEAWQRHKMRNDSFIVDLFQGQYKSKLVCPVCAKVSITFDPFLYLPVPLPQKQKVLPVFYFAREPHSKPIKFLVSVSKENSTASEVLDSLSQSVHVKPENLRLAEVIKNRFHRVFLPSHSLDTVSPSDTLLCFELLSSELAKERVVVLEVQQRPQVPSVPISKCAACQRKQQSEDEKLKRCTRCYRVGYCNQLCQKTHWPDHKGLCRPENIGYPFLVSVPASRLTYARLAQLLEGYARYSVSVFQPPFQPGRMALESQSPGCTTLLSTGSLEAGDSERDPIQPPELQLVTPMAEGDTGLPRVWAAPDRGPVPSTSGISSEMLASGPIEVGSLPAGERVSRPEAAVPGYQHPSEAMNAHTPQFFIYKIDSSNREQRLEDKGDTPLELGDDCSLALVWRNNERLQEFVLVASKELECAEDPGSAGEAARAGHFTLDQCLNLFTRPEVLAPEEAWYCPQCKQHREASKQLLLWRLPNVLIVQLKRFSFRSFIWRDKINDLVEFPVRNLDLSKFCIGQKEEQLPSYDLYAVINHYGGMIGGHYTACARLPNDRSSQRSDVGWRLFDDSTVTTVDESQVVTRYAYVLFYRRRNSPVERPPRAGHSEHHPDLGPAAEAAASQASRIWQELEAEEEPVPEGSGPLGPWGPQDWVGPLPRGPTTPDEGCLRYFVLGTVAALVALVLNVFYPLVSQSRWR
Method in brief: (§1)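 HEK293T lysate (495 µg per sample, in Tris/CHAPS/IGEPAL buffer with protease inhibitors) was exposed in triplicate for 3 h to fragment at 200 µM or to vehicle, then to Biotin-Ahx-Ub-VS at 0.5 µM final for 1 h. Labelled DUBs were enriched on NeutrAvidin, digested with LysC and trypsin, and analysed by diaPASEF LC-MS/MS. Spectronaut label-free quantities were normalised to the global median, and values are average log2 ratios of fragment over vehicle from an unpaired t-test. Only proteins with ≥2 unique peptides were used.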

USP22 = target: T2, USP22 (UniProt Q9UPT9)
T2 sequence (whole entry): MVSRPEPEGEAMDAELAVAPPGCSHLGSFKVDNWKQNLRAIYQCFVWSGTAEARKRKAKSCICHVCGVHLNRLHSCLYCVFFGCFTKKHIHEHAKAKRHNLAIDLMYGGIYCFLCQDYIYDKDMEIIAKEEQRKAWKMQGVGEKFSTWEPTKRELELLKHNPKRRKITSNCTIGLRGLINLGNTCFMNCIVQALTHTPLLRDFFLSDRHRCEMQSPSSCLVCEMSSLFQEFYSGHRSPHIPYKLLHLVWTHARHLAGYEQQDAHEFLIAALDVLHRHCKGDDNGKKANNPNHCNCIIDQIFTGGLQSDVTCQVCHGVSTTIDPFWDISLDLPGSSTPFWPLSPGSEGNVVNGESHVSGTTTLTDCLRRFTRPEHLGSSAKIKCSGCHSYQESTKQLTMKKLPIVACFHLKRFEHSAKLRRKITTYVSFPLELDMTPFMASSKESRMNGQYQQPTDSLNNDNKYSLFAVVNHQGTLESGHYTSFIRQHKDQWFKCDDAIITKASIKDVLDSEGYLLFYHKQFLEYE
Method in brief: as §1

USP24 = USP24 (UniProt Q9UPU5)
Chain of USP24 (Q9UPU5 whole entry): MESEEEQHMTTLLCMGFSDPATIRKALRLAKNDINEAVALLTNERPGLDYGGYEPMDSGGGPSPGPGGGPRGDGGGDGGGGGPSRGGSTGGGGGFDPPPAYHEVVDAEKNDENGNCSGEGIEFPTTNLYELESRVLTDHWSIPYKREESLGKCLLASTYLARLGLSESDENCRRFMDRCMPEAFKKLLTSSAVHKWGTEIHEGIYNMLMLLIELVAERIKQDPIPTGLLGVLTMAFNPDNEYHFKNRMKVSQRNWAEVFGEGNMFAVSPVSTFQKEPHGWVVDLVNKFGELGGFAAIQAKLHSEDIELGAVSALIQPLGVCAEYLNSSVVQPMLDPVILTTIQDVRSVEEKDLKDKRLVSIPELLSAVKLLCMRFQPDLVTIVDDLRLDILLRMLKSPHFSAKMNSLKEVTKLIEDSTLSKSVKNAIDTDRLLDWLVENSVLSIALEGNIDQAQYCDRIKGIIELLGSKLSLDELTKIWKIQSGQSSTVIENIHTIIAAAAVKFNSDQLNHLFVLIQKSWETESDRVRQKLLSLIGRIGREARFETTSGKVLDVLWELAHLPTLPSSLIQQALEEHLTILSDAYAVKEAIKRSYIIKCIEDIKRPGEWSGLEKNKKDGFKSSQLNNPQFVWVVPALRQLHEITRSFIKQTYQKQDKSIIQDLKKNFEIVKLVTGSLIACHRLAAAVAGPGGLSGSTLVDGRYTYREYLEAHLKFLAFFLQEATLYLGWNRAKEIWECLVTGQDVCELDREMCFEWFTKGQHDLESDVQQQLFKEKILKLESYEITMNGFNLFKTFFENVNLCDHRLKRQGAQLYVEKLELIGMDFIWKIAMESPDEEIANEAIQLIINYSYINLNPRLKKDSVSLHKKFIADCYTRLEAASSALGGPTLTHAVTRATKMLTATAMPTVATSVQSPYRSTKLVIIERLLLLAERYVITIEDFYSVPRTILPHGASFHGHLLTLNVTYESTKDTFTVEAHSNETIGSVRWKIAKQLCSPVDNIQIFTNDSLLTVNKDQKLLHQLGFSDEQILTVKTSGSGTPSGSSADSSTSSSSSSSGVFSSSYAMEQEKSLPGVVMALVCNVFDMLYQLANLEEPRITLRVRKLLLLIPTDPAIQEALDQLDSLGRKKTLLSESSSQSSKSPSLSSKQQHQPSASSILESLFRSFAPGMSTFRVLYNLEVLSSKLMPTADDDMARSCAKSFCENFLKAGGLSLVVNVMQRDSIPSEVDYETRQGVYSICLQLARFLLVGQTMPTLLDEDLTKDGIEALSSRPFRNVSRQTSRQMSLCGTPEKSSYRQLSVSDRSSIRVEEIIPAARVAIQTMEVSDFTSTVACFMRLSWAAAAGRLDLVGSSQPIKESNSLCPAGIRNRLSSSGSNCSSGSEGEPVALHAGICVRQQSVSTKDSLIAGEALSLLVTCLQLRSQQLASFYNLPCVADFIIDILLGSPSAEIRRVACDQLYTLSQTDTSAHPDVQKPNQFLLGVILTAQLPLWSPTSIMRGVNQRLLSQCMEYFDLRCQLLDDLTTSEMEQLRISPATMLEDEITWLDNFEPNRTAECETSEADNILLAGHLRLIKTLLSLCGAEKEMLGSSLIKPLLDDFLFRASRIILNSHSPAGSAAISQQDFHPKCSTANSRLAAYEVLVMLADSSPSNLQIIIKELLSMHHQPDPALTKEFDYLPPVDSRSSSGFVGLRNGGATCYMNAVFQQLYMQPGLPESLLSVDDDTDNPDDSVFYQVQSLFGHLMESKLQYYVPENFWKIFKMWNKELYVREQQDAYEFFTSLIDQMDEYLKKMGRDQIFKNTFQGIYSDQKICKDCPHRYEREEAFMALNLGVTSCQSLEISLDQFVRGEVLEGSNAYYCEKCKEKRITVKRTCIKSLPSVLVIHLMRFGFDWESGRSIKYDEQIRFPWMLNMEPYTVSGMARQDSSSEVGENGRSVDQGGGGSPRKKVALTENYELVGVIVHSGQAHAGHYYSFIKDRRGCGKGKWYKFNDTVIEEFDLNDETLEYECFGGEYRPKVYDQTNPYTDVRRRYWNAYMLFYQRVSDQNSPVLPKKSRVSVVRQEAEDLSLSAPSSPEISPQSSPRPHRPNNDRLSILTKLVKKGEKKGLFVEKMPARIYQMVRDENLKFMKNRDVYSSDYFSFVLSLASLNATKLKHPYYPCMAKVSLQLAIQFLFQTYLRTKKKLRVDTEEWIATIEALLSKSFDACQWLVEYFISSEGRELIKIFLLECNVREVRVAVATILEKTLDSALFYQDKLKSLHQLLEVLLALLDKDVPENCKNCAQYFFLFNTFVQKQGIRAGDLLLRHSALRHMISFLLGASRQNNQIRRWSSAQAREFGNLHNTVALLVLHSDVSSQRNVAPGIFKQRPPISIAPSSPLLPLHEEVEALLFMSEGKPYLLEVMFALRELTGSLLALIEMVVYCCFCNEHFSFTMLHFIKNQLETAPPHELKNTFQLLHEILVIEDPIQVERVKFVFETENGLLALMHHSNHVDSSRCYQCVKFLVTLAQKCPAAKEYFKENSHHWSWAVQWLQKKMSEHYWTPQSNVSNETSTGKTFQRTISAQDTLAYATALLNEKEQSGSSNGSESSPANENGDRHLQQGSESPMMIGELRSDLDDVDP
Method in brief: as §1

USP25 = target: T3, USP25 (UniProt Q9UHP3)
T3 sequence (whole entry): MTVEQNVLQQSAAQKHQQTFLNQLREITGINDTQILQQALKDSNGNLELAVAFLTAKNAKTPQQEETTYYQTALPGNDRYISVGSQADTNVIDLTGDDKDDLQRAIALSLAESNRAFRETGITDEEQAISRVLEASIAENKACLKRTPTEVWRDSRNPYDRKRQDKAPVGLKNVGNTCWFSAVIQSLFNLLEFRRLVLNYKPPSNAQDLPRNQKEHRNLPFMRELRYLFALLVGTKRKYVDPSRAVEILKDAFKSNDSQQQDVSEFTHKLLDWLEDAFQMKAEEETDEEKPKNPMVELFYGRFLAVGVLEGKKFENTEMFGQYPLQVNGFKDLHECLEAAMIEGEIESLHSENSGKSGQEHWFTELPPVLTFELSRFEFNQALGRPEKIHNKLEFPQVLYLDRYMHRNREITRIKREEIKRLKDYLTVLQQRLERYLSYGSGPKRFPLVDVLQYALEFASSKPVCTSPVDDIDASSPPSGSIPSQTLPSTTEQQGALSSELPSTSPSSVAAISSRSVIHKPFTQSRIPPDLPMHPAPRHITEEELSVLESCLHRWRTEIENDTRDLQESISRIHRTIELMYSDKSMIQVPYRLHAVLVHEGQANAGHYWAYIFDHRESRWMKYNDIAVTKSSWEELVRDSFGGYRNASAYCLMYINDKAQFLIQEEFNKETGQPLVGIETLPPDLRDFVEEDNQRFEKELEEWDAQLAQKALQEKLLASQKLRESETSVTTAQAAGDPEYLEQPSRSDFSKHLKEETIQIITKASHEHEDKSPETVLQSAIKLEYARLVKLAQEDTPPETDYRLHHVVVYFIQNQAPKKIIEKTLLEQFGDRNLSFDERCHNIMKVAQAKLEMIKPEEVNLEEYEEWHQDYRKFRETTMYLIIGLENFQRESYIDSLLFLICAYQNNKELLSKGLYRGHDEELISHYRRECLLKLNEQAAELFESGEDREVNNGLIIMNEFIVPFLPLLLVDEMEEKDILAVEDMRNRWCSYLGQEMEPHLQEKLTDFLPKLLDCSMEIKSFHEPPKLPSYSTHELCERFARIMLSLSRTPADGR
Method in brief: as §1

USP28 = target: T4, USP28 (UniProt Q96RU2)
T4 sequence (whole entry): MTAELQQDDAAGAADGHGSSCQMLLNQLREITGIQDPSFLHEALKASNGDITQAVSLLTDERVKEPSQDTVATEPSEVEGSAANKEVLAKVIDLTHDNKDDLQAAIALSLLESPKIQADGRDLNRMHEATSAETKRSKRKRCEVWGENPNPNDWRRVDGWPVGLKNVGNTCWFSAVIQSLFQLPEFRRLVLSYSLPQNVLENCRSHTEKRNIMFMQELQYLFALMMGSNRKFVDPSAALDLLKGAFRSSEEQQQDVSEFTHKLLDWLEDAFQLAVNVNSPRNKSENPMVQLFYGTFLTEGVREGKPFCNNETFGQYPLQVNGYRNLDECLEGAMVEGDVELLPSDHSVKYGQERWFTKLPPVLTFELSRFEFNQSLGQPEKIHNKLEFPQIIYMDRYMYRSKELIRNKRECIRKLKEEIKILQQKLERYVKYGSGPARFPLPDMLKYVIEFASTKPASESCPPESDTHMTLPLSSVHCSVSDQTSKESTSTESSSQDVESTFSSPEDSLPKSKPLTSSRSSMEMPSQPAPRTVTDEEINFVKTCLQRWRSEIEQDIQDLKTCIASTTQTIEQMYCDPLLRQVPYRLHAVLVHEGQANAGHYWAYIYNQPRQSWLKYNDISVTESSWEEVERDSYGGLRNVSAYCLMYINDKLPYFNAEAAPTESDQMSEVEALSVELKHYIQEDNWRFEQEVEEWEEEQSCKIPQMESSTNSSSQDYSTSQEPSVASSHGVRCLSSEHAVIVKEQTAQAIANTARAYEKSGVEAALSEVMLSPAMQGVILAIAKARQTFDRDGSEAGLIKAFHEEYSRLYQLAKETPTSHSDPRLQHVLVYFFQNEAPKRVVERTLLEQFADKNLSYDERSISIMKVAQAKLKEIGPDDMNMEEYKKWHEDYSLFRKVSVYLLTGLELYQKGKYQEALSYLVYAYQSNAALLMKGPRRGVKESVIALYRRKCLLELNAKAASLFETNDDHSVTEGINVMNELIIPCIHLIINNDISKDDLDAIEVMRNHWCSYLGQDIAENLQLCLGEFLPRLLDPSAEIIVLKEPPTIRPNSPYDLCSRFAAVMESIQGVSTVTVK
Method in brief: as §1

Measured: log2 ratio of Biotin-Ahx-Ub-VS probe labelling

Cc1cccc(C)c1NC(=O)CCl
inactive: USP19 -0.0774 | USP22 0.0867 | USP24 -0.266 | USP25 -0.436 | USP28 -0.794
